# According to PubChem BioAssay (Tox21):
# Several values for one entry are separate records, joined by “and”; a condition that tells them apart may be missing. Equal values may be shown once. Inconclusive results are not listed. Entries that show only a call come without a potency. Activity calls are given as the source filed them. Unless noted, calls come from the whole dose curve; as a rule, active = well fitted curve in the direction sought with a large enough effect in the repeat runs; inconclusive = weak or mixed curves; inactive = no such curve, though single readings can be large; an effect the other way counts as inactive or inconclusive.
# Columns and labels:
# [1] = A CellTox Green Cytotoxicity Assay to monitor cytotoxicity in HepG2 cells - 0 hour (AID 1224882); note: nearly all actives have a fitted effect of over 35% in size
# Summary of the method: (§1)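 First, HepG2 cells (600/well) mixed with reagent were plated; second, after 5 h at 37 C they received compounds via pintool; third, fluorescence was measured at 0 h through 40 h at 8 h intervals.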
# [2] = A CellTox Green Cytotoxicity Assay to monitor cytotoxicity in HepG2 cells - 32 hour (AID 1224883); note: nearly all actives have a fitted effect of over 50% in size; note: potency is the fitted concentration of half-maximal effect
# Summary of the method: as §1
# [3] = A CellTox Green Cytotoxicity Assay to monitor cytotoxicity in HEK293 cells - 8 hour (AID 1224884); note: nearly all actives have a fitted effect of over 35% in size; note: potency is the fitted concentration of half-maximal effect
# Summary of the method: (§2)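 Dead-cell fluorescence measured kinetically: asymmetric cyanine dye, HEK293, 600 cells/well, 5 h settle, 23 nL cpd/DMSO, 37 C, reads 0–40 h every 8 h.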
# [4] = qHTS RealTime-Glo MT Cell Viability Assay in HepG2 cells - 16 hour (AID 1224885); note: nearly all actives have a fitted effect of over 50% in size; note: potency is the fitted concentration of half-maximal effect
# Summary of the method: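 Tox21 10K library screened in qHTS format on HepG2 cells carrying RealTime-Glo reagents. Compounds were added after a 5 h preincubation, and the luminescent signal from continuous culture was measured repeatedly during 40 h treatment.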
# [5] = qHTS RealTime-Glo MT Cell Viability Assay in HEK293 cells - 24 hour (AID 1224886); note: nearly all actives have a fitted effect of over 50% in size; note: potency is the fitted concentration of half-maximal effect
# Summary of the method: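 Luminescence generated by NanoLuc from substrate produced by living HEK293 cells served as the viability signal. Each value reflects the reading at its stated time point during continuous 40 h compound exposure at 37 C.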
# [6] = qHTS RealTime-Glo MT Cell Viability Assay in HEK293 cells - 8 hour (AID 1224887); note: top concentration of the series differs between compounds; nearly all actives have a fitted effect of over 50% in size
# Summary of the method: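 600 HEK293 cells per well, dispensed already mixed with RealTime-Glo MT reagents. Compound dosing came 5 h later. The same wells were read for luminescence at 0, 8, 16, 24, 32 and 40 h of exposure at 37 C.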
# [7] = A CellTox Green Cytotoxicity Assay to monitor cytotoxicity in HEK293 cells - 16 hour (AID 1224888); note: nearly all actives have a fitted effect of over 35% in size; note: potency is the fitted concentration of half-maximal effect
# Summary of the method: as §2
# [8] = A CellTox Green Cytotoxicity Assay to monitor cytotoxicity in HepG2 cells - 8 hour (AID 1224890); note: nearly all actives have a fitted effect of over 45% in size; note: potency is the fitted concentration of half-maximal effect
# Summary of the method: as §1
# [9] = qHTS assay to identify small molecule antagonists of the estrogen receptor alpha (ER-alpha) signaling pathway using the BG1 cell line in the presence of 0.1 nM 17-beta-estradiol - cell viability counter screen (AID 1259241); note: nearly all actives have a fitted effect of over 40% in size; note: potency is the fitted concentration of half-maximal effect
# Summary of the method: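 VM7Luc4E2, 4,000 cells/well, phenol red-free medium + 10% charcoal-stripped FBS; 24 hr plating; cpd + 0.1 nM E2 final, 22 hr 37C/5% CO2; CellTiter-Fluor 30 min, fluorescence.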
# [10] = qHTS assay to identify small molecule antagonists of the androgen receptor (AR) signaling pathway using the MDA cell line in the presence of 0.5 nM R1881 - cell viability counter screen (AID 1259242); note: nearly all actives have a fitted effect of over 45% in size; note: potency is the fitted concentration of half-maximal effect
# Summary of the method: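 qHTS format. MDA-kb2 (MMTV-luc, AR/GR responsive) + cpd + 0.5 nM R1881 final, 16 hr 37C/0% CO2 → CellTiter-Fluor 30 min → fluorescence intensity.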
# [11] = molecular target: Estrogen receptor (Homo sapiens) (UniProt P03372); assay: qHTS assay to identify small molecule antagonists of the estrogen receptor alpha (ER-alpha) signaling pathway using the BG1 cell line in the presence of 0.1 nM 17-beta-estradiol (AID 1259244); note: nearly all actives have a fitted effect of over 50% in size
# Summary of the method: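 Reporter is a stably transfected luciferase under four estrogen responsive elements in VM7Luc4E2 cells expressing native full-length ER-alpha; inhibition of 0.1 nM (final) 17beta-estradiol-driven signal over 22 h is read by luminescence.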
# [12] = qHTS assay to identify small molecule phospholipidosis (PLD) inducers (AID 1259344; active = well fitted curve in the direction sought with a large enough effect; an effect the other way counts as inactive or inconclusive)
# Summary of the method: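 Read-out is LipidTOX Red fluorescence (ex 595/em 615) imaged in HepG2 cells after 24 h compound exposure at 37 C, with Hoechst nuclear counterstain (ex 352/em 461) allowing per-cell normalisation.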
# [13] = qHTS assay to identify small molecule HDAC inhibitors (AID 1259364);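 note: wild-type HCT-116 cells with endogenous class I/II HDAC activity; top concentration of the series differs between compounds; nearly all actives have a fitted effect of over 45% in size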
# Summary of the method: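 Quantitative high-throughput format: overnight-seeded HCT-116 cells got compounds for 2 hr at 37C; HDAC-Glo I/II reagent added, 30 min RT, luminescence measured.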
# [14] = qHTS assay to identify small molecule agonists of the sonic hedgehog signaling (Shh) pathway - cell viability counter screen (AID 1259366); note: nearly all actives have a fitted effect of over 50% in size; note: potency is the fitted concentration of half-maximal effect
# Summary of the method: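 Cytotoxicity counter screen run in the same wells as the Shh reporter assay. NIH/3T3 cells carrying a Gli1 response element–driven luciferase were treated with DMSO-dissolved compounds for 24hr, and live-cell protease activity was measured with CellTiter-Fluor.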
# [15] = qHTS assay to identify small molecule antagonists of the sonic hedgehog signaling (Shh) pathway - cell viability counter screen (AID 1259367); note: nearly all actives have a fitted effect of over 55% in size; note: potency is the fitted concentration of half-maximal effect
# Summary of the method: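 Fluorescence read-out (CellTiter-Fluor, 1 hr at 37C) taken after 23 hr compound treatment of 3T3 Gli1-Luc cells stimulated with conditioned medium. Cells were seeded at 2,000 per well and pre-incubated 4 hr.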
# [16] = qHTS assay to identify small molecule agonists of the sonic hedgehog signaling (Shh) pathway (AID 1259368; calls by dose curve;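 note: NIH/3T3-derived 3T3Gli1-Luc cells carrying a stable Gli1-driven firefly luciferase reporter; series mostly up to about 92 µM; nearly all actives have a fitted effect of over 15% in size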)
# Summary of the method: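 Quantitative high-throughput format using a Gli1-driven firefly luciferase reporter line derived from NIH/3T3 cells. After a 24 hr compound treatment at 37 C and 5% CO2, luminescence reported Gli1 response element activity.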
# [17] = A CellTox Green Cytotoxicity Assay to monitor cytotoxicity in HEK293 cells - 32 hour (AID 1224881); note: nearly all actives have a fitted effect of over 40% in size; note: potency is the fitted concentration of half-maximal effect
# Summary of the method: as §2
# [18] = qHTS assay to identify small molecule HDAC inhibitors - cell viability counter screen (AID 1259365)
# Summary of the method: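 Luminescence from CellTiter-Glo, developed 30min at room temperature, reports viability of wild-type HCT-116 cells treated 2hr with compounds at 37 C and 5% CO2 after overnight plating.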
# Sequence of Estrogen receptor (Homo sapiens) (P03372 whole entry, looked up): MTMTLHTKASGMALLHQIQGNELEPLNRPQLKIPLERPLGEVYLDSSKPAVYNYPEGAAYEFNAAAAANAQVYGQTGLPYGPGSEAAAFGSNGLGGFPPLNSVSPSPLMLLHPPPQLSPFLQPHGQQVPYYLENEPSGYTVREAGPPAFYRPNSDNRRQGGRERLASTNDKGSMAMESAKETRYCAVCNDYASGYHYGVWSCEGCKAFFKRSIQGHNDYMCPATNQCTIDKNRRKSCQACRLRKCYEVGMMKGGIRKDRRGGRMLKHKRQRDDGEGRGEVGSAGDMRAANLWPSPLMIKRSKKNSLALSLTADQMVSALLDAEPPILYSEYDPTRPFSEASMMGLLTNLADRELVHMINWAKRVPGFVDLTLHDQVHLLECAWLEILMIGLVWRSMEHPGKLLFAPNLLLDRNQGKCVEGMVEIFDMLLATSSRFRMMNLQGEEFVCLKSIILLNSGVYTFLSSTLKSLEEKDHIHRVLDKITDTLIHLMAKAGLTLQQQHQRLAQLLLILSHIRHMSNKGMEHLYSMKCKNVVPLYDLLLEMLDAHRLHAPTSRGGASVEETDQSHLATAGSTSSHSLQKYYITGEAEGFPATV
SMILES,Potency [1],Potency [2],Potency [3],Potency [4],Potency [5],Potency [6],Potency [7],Potency [8],Potency [9],Potency [10],Potency [11],Potency [12],Potency [13],Potency [14],Potency [15],outcome [16],Potency [17],Potency [18]
CN1[C@@H]2CC(OC(=O)[C@H](CO)c3ccccc3)C[C@H]1[C@@H]1O[C@@H]12 (stereo partly specified),inactive,inactive,inactive,inactive,inactive,inactive,inactive,inactive,inactive,inactive,inactive,inactive,inactive,inactive,inactive,inactive,–,–
CCCC[P+](CCCC)(CCCC)CCCC,–,inactive,inactive,inactive,19.4 µM (active) and 4.36 µM (active),inactive,inactive,inactive,inactive,inactive,–,–,inactive,inactive,inactive,inactive,inactive,–
CCN(CC)C(=O)c1cccc(C)c1,inactive,inactive,inactive,inactive,inactive,inactive,inactive,inactive,inactive,inactive,inactive,inactive,inactive,inactive,inactive,inactive,–,–
CC(=O)CCC(=O)O,–,inactive,inactive,inactive,inactive,inactive,inactive,inactive,inactive,inactive,inactive,inactive,inactive,inactive,inactive,inactive,inactive,inactive
NC(CO)(CO)CO,inactive,inactive,inactive,inactive,inactive,inactive,inactive,inactive,inactive,inactive,inactive,inactive,inactive,inactive,inactive,inactive,–,–
NC1CCCCC1,inactive,inactive,inactive,inactive,inactive,inactive,inactive,inactive,inactive,inactive,inactive,–,inactive,inactive,inactive,inactive,–,–
CN1CCC[C@H]1c1cccnc1,–,inactive,inactive,inactive,inactive,inactive,inactive,inactive,inactive,inactive,–,–,inactive,inactive,inactive,inactive,inactive,–
Nc1ccc([N+](=O)[O-])cc1O,–,inactive,inactive,inactive,inactive,inactive,inactive,inactive,61.1 µM (active),–,inactive,inactive,–,30.6 µM (active),24.3 µM (active),inactive,inactive,–
CN(C)C(=S)SC(=S)N(C)C,–,2.52 µM (active) and 1.95 µM (active) and 2.68 µM (active),inactive,2.75 µM (active),2.24 µM (active) and 2.19 µM (active) and 6.74 µM (active),inactive,inactive,inactive,2.5 µM (active) and 5.45 µM (active) and 3.76 µM (active),2.5 µM (active) and 1.72 µM (active) and 3.35 µM (active),–,inactive,inactive,3.14 µM (active) and 545 nM (active) and 2.11 µM (active),789 nM (active) and 217 nM (active) and 6.68 µM (active),inactive,2.52 µM (active) and 8.71 µM (active) and 3.01 µM (active),inactive
O=C1c2c(O)cccc2Cc2cccc(O)c21,inactive,inactive,inactive,inactive,inactive,inactive,inactive,inactive,inactive,inactive,–,inactive,inactive,inactive,inactive,inactive,–,inactive
CCN(Cc1c(F)cccc1Cl)c1c([N+](=O)[O-])cc(C(F)(F)F)cc1[N+](=O)[O-],–,inactive,inactive,inactive,43.6 µM (active),–,inactive,inactive,inactive,inactive,–,–,inactive,inactive,inactive,inactive,inactive,inactive
CCCc1cc(=O)[nH]c(=S)[nH]1,–,inactive,inactive,inactive,inactive,inactive,inactive,inactive,inactive,inactive,inactive,inactive,inactive,inactive,inactive,inactive,inactive,inactive
O=C1OC2(c3ccccc31)c1cc(Br)c(O)c(Br)c1Oc1c2cc(Br)c(O)c1Br,–,5.58 µM (active) and 14.2 µM (active) and 23.9 µM (active),5.58 µM (active) and 12.7 µM (active) and 19 µM (active),inactive,inactive,inactive,4.43 µM (active) and 7.11 µM (active) and 19 µM (active),5.58 µM (active) and 14.2 µM (active) and 21.3 µM (active),7.81 µM (active) and 22.3 µM (active) and 11.9 µM (active),4.93 µM (active) and 25 µM (active) and 10.6 µM (active),inactive,inactive,inactive,inactive,inactive,inactive,4.97 µM (active) and 7.11 µM (active) and 21.3 µM (active),–
